The values below come from PubChem BioAssay (NCATS).

“And” between values parts separate entries of the source, which are not always exact repeats. Equal entries are not always repeated. Inconclusive results are not listed. The source made the active and inactive calls. Unless noted, calls come from the whole dose curve; as a rule, active = well fitted curve in the direction sought with a large enough effect; inconclusive = small, poorly fitted or top-dose-only effect, or another doubt; inactive = no such curve, though single readings can be large; an effect the other way counts as inactive or inconclusive.

A short description of test [1]: Cell Viability - N2a (AID 540).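 For activity change, negative = cytotoxicity: plate controls were DMSO alone for no effect and tamoxifen control for full effect.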 Note: nearly all actives have a fitted effect of over 45% in size. Note: potency is the fitted concentration of half-maximal effect. The note with it: N2a mouse neuroblastoma cell viability; activity change, negative = cytotoxicity: at 92.2 µM (top of the series). A digest of the protocol:
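N2a mouse neuroblastoma, 1500 cells/well, 5 hr settle; compound 40 hr, 37 °C; CellTiter-Glo 20 min RT; luminescence; Hill-fit AC50.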

A short description of test [2]: Cell Viability - H-4-II-E (AID 543). Note: % is set by controls: 0 for no effect and ±100 for the full control effect; nearly all actives have a fitted effect of over 35% in size. A digest of the protocol:
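qHTS, rat hepatoma H-4-II-E, 1500 cells/well; 40 hr compound exposure, 37 °C; CellTiter-Glo ATP luminescence after 20 min RT; AC50 by standard Hill fit.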

A short description of test [3]: Cell Viability - Renal Proximal Tubule (AID 545).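 For activity change, negative = cytotoxicity: 0% = DMSO only and -100% = 100 µM tamoxifen.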 Note: nearly all actives have a fitted effect of over 40% in size. Note: potency is the fitted concentration of half-maximal effect. The conditions noted are these: renal proximal tubule cells viability, primary cells of rat origin; activity change, negative = cytotoxicity: at 91.7 µM (top of the series). A digest of the protocol: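 In this qHTS format, normal rat kidney-derived proximal tubule cells in complete culture medium receive compound titrations, then sit 40 hours at 37 °C before luciferase-based ATP quantitation; potency is reported as AC50 from concentration-response curves.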

Test [4] is described as follows: Cell Viability - LYMP2-001 (AID 921).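 Note: cells exposed to compound for 24 h at 37 °C; 0% = DMSO only and full inhibition = tetraoctylammonium bromide control wells; nearly all actives have a fitted effect of over 70% in size.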 A digest of the protocol:
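A lymphoblastoid cell line of human origin was treated with library compounds across a concentration series for 24 hours, and viable cell number was estimated from ATP-driven luciferase light output. Hill modeling gave AC50.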

Test [5] can be described thus: MultiTox-Fluor Cytotoxicity Assay - LYMP1-001 - Live Cells (AID 947).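 Note: 0% = DMSO only and full inhibition = tetraoctylammonium bromide control.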
Test [6] in a line: MultiTox-Fluor Cytotoxicity Assay - LYMP1-002 - Dead Cells (AID 960).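 Note: cells exposed to compound for 16 h at 37 °C; 0% = DMSO and 100% = tetraoctylammonium bromide; nearly all actives have a fitted effect of over 60% in size.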 A digest of the protocol: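 Readout: fluorescence at 485/520 from cell-impermeant bis-AAF-R110 cleaved by proteases leaking from damaged cells. LYMP1-002 lymphoblastoid line, 16 hr compound treatment at 37 C, concentration-response in qHTS format; Hill-equation AC50 values.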
Test [7] in a line: Cell Viability - LYMP1-003 - Assay at 40 hr (AID 964). Note: nearly all actives have a fitted effect of over 60% in size. Note: potency is the fitted concentration of half-maximal effect. A digest of the protocol:
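LYMP1-003 lymphoblastoid cells, 2500/well; 5 hr preincubation, 40 hr compound exposure, 37 C; CellTiter-Glo 30 min RT; luminescence; Hill-fit AC50. Positive control tetraoctylammonium bromide.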

A short description of test [8]: Cell Viability - LYMP2-004 (AID 966).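 Note: cells exposed to compound for 24 h; plate controls were DMSO only for no effect and tetraoctylammonium bromide control for full effect; nearly all actives have a fitted effect of over 65% in size.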 The method, boiled down:
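Luminescent ATP read-out (CellTiter-Glo, 30 min RT) after 24 hr compound exposure at 37 C; 2500 lymphoblastoid cells/well, complete medium. Decrease in ATP = cytotoxicity; AC50 from standard Hill model.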

The nature of test [9]: Cell Viability - LYMP2-015 (AID 971).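 Note: cells exposed to compound for 24 h; 0% = DMSO only and full effect = 92 µM tetraoctylammonium bromide; nearly all actives have a fitted effect of over 55% in size.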 The method, boiled down: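 qHTS cytotoxicity: 2500 cells/well, 5 hr 37 C, compound 24 hr 37 C, CellTiter-Glo 30 min RT, luminescence. Loss of ATP = toxicity; AC50 via standard Hill fit.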
Test [10] in a line: Cell Viability - LYMP2-017 (AID 972).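 Note: cells exposed to compound for 24 hours at 37 °C; % is set by controls: 0 for no effect and ±100 for the full control effect; nearly all actives have a fitted effect of over 55% in size.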 The method, boiled down: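 Luminescent ATP read-out (CellTiter-Glo, 30 min RT) reports viable cell number. Cells: human lymphoblastoid line, 2500 per well, 5 hr preincubation, 24 hr compound exposure at 37 C. AC50 is derived from qHTS concentration-response data using the standard Hill model.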
Test [11] is described as follows: Cell Viability - LYMP2-019 (AID 973).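 Note: cells exposed to compound for 24 h at 37 °C; 0% = DMSO alone and full effect = 92 µM tetraoctylammonium bromide; nearly all actives have a fitted effect of over 55% in size.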 The method, boiled down: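 qHTS, 1536-well; 2500 cells/well; 5 hr pre-incubation, 24 hr compound exposure, 37 C; CellTiter-Glo added, 30 min RT; luminescence read; AC50 via standard Hill equation.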
The nature of test [12]: Cell Viability - LYMP2-010 (AID 981).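 Note: cells exposed to compound for 24 hours at 37 °C; % is set by controls: 0 for no effect and ±100 for the full control effect; nearly all actives have a fitted effect of over 55% in size.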 A digest of the protocol: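 qHTS cytotoxicity, 1536-well: 2500 cells/well, 5 hr settle, 24 hr compound at 37 C, CellTiter-Glo 30 min RT, luminescence read. Decrease in ATP = toxicity; AC50 via standard Hill equation. Positive control tetraoctylammonium bromide.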
Test [13] in a line: qHTS assay for small molecule agonists of retinoid X receptor alpha signaling (AID 588544; calls by dose curve). The note with it: HEK293T RXRa-UAS-bla, beta-lactamase reporter, 18 h; 530 nm emission. In general terms: Quantitative high-throughput screening tests each substance at several concentrations.
Test [14] deals with Retinoic acid receptor RXR-alpha (Homo sapiens) (UniProt P19793). Described as above.
Test [15] in a line: qHTS assay for small molecule agonists of the antioxidant response element (ARE) signaling pathway measured by Nrf2-dependant transcriptional activity (AID 720636; active = well fitted curve in the direction sought with a large enough effect in the repeat runs; an effect the other way counts as inactive or inconclusive;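 note: HepG2 cells with an ARE-driven luciferase reporter; % of control where 0% means no effect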). A digest of the protocol:
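Nrf2-dependent transcription is measured in ARE-luc HepG2 cells: compound is applied for 16 hr at 37 C after a 6 hr attachment period, and luciferase activity is quantified by luminescence using ONE-Glo.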

Test [16] concerns the target Nuclear receptor subfamily 1 group I member 2 (Rattus norvegicus) (UniProt Q9R1A7). Kind of test: qHTS assay for small molecule activators of the rat pregnane X receptor (rPXR) signaling pathway (AID 651751; call rule not given here; note: 0% is about no effect). The note with it: rPXR reporter cells, luciferase (One-Glo), 24 h.
A short description of test [17]: Cell Viability - SK-N-SH (AID 435; calls by dose curve; note: potency is the fitted concentration of half-maximal effect). The conditions noted are these: SK-N-SH neuroblastoma cell viability qHTS. The method, boiled down: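 Human neuroblastoma line, 40 h exposure at 37 °C, ATP quantified via luciferase luminescence; DMSO and 100 uM tamoxifen define 0 and 100% inhibition for AC50 fitting.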
A short description of test [18]: Cell Viability - LYMP2-009 (AID 968).
Test [19] deals with Thyroid hormone receptor beta (Homo sapiens) (UniProt P10828). The test can be described thus: qHTS assay for small molecule antagonists of thyroid hormone receptor beta signaling (AID 588547; active = well fitted inhibition curve with a large enough effect in the signal ratio, with a control signal flat, not every such curve was filed as active; the % refers to the signal ratio;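 note: cells stimulated with 0.4 nM T3 agonist during compound exposure; % is set by controls: 0 for no effect and ±100 for the full control effect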). The note with it: TR-UAS-bla HEK293, beta-lactamase ratio, antagonist mode, 18 h. The method, boiled down: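 TR-UAS-bla GripTite HEK293 cells in 2% charcoal/dextran FBS medium were preincubated 4 h at 37 C, given compound (0.59 nM to 92 uM) plus 0.4 nM T3 (final) for 18 h, then CCF4 for 2 h at RT; Hill fit gave IC50.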

Test [20] is described as follows: qHTS assay for small molecule disruptors of the mitochondrial membrane potential - 5 hr assay (AID 651755; calls by dose curve; note: nearly all actives have a fitted effect of over 40% in size; note: potency is the fitted concentration of half-maximal effect). The method, boiled down: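 Seed HepG2 overnight, add compound, incubate 5 hr at 37C and 5% CO2, stain 30 min with Mito-MPS, then measure monomer (490/535 nm) and aggregate (540/590 nm) fluorescence.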

Chain of Thyroid hormone receptor beta (Homo sapiens) (P10828 whole entry, looked up): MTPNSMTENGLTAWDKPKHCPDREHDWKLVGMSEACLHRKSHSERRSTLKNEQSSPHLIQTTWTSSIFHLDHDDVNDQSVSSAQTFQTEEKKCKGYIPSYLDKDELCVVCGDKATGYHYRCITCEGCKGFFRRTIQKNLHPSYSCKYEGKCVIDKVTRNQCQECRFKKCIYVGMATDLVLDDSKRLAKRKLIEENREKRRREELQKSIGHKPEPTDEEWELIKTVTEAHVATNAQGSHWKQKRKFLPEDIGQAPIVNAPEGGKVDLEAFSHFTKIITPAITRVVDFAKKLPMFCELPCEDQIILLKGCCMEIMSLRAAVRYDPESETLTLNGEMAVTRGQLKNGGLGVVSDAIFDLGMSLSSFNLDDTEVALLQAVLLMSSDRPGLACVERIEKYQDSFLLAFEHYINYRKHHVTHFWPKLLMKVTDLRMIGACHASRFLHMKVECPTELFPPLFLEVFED
Chain of Retinoic acid receptor RXR-alpha (Homo sapiens) (P19793 whole entry, looked up): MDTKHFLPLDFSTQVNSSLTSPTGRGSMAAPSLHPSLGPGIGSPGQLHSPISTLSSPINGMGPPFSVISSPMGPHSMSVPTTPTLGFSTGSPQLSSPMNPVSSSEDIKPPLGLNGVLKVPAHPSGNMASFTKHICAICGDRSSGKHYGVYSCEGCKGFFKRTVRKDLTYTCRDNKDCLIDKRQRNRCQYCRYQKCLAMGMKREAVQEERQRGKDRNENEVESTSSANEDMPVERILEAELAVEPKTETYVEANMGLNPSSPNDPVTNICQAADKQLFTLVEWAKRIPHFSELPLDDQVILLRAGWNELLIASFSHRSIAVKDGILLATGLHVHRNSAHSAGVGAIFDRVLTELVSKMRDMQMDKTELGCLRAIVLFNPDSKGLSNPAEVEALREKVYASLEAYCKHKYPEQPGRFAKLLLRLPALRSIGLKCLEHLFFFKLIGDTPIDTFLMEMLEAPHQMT
Chain of Nuclear receptor subfamily 1 group I member 2 (Rattus norvegicus) (Q9R1A7 whole entry, looked up): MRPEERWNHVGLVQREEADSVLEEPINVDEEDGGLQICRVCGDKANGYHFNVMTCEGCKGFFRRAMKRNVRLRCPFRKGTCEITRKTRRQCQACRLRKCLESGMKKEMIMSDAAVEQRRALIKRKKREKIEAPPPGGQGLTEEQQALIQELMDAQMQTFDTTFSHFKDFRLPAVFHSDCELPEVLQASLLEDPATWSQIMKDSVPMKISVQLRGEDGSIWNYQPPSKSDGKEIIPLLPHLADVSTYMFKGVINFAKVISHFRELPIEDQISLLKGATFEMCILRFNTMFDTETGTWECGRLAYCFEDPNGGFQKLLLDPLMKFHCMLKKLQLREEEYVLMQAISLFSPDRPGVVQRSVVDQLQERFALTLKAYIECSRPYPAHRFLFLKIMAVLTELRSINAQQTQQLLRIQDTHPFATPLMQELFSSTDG

As to `Oc1cc(Cl)cc(Cl)c1Cl`, the Potency in test [1] is 31.6 µM (active). Further, the Potency result in test [2], in [3], in [4], in test [5], in test [6] and in test [7] was “inactive” each time. Besides, the Potency result in [8], in [9], in [10], in test [11], in test [12] and in test [14] was “inactive” each time. Besides, in test [15], the Potency entry is “inactive”. In addition, the figures for the max response in [13] and in test [16] were 0.211% and 0.309% (inactive), respectively.
Turning to `c1ccc(Nc2cccc3ccccc23)cc1`, the Potency in [17] was > 92 µM (inactive). The Potency result in test [2], in [3], in [4], in test [5], in test [7] and in [8] was “inactive” each time. Also, the Potency result in test [18], in test [9], in test [10], in test [11], in test [12] and in test [14] was “inactive” throughout. Moreover, the max response in [13] is -7.08% and 4.25%. In addition, in test [19], the activity change % (negative = inhibition) is -18.5% (inactive) and -42% (inactive).
For the compound `NC(=O)Nc1nc2ccccc2[nH]1`, the Potency in [17] is > 92 µM (inactive). In addition, in test [1], the activity change, negative = cytotoxicity is -4.08% (inactive). Also, the Potency entry in [2], in test [3], in [4], in test [5], in test [7] and in test [8] was “inactive” in each case. In addition, the Potency entry in [18], in test [9], in [10], in [11], in test [12] and in [14] was “inactive” throughout. Also, the Potency result in test [20] and in [15] was “inactive” throughout. In addition, the max response is -1.01% in [13] and -2.46% (inactive) in test [16]. Besides, the activity change % (negative = inhibition) in [19] was -13.1% (inactive).
Regarding `Nc1ccc(N)c(Cl)c1`, the activity change, negative = cytotoxicity in test [1] is 3.89% (inactive). In addition, the Potency entry in [2], in [6], in test [8], in [10], in test [11] and in [14] was “inactive” throughout. The Potency in test [7] was 39.8 µM (active); in test [20] it was 10.6 µM (active). Also, the max response was 15.5% in test [13] and -1.32% (inactive) in [16]. In addition, the activity change % (negative = inhibition) in [19] is -7.72% (inactive).
`Cc1c(C(=O)O)c(O)cc2c1C(=O)c1c(O)c([C@H]3O[C@H](CO)[C@@H](O)[C@H](O)[C@H]3O)c(O)c(O)c1C2=O`: the Potency in test [17] was 38.2 µM (active); in test [3], 31.6 µM (active). The Potency result in test [5], in test [6], in [14], in [20] and in [15] was “inactive” in each case. Also, the max response is -6.4% in test [13] and -9.27% (inactive) in test [16].
In the case of `O=C1OC(=O)c2ccccc21`, in [17], the Potency was > 92 µM (inactive). For the same compound, the activity change, negative = cytotoxicity in test [1] was -28.6% (inactive). Moreover, the Potency result in [2], in test [3], in test [4], in test [5], in [6] and in test [7] was “inactive” each time. For the same compound, the Potency entry in [8], in test [9], in test [11], in test [12], in test [14] and in [20] was “inactive” throughout. Besides, in test [15], the Potency result is “inactive”. Moreover, the max response in [13] was -8.02%. For the same compound, in test [19], the activity change % (negative = inhibition) is 1.82% (inactive).
For `CC(/C=C/C=C(C)/C=C/C(=O)O)=C\C=C\C=C(C)\C=C\C=C(C)\C=C\C(=O)O`, the Potency in test [17] was > 92 µM (inactive). Besides, the activity change, negative = cytotoxicity in [1] is -5.79% (inactive). Moreover, the Potency result in [2], in [4], in test [6], in [7], in test [18] and in test [9] was “inactive” throughout. Besides, the Potency result in test [10], in test [11], in [12], in test [14] and in test [20] was “inactive” throughout. For the same compound, the max response in [13] was 4.44%; in test [16], 10.8% (inactive). Also, the activity change % (negative = inhibition) in test [19] was -2.15% (inactive).
